Screens deposited in PubChem by National Center for Advancing Translational Sciences (NCATS).
Shown are actives, neighbours in structure and some others; about 0.47% of the full set was active somewhere.
AID inh: Primary qHTS assay for inhibitors of Activation Induced Cytidine Deaminase (AID): AID signal. Single-stranded DNA cytosine deaminase (Homo sapiens), Q9GZX7. AID deamination FRET fluorescence, UDG-coupled, 4 h. Potency, µM (titrated, usually from 115 µM), actives largely listed as inhibitors. 91,000 compounds, 0.32% hits; also: nearly all actives have a fitted effect of over 25% in size
Target sequence (Q9GZX7 whole entry, looked up): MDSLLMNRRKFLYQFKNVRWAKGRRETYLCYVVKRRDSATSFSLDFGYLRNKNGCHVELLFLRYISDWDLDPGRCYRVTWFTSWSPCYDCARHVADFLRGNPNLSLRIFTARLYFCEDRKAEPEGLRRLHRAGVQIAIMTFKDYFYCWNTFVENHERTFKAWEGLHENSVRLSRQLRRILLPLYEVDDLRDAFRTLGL
UDG counter: Primary qHTS assay for inhibitors of Activation Induced Cytidine Deaminase (AID): UDG Counterscreen signal; 91,000 compounds, 0.14% hits; FRET deamination/UDG coupled assay, UDG read, 4 h; Potency, µM (highest dose often 115 µM), for inactives: at the highest dose activity change, negative = inhibition, most hits filed as inhibitors; Uracil-DNA glycosylase; AID 1347430, 2020; also: nearly all actives have a fitted effect of over 65% in size
Active calls of the source: *; i = inactive; ? = inconclusive; [ ] = another dose, or the depositor's remark. Calls follow the shape of the dose curve; as a rule, active = well fitted curve in the direction sought with a large enough effect; inconclusive = small, poorly fitted or top-dose-only effect, or another doubt; inactive = no such curve, though single readings can be large; an effect the other way counts as inactive or inconclusive. % is scaled to controls: 0 for no effect and ±100 for the full control effect; potency is read from the fitted curve at half-maximal effect.

SMILES | AID inh | UDG counter
CC(C)(C)c1ccc(C(=O)NCC(c2cccs2)S(=O)(=O)c2cccs2)cc1 (stereo not given) | ? | -4%
O=C(Cn1ccc2ccc(Cl)cc21)NCC1CCC(C(=O)O)CC1 (stereo not given) | i | 2%
CCC1=Nc2cc(C(=O)N3CCC(C)CC3)ccc2Sc2ccc(C)cc21 | 32µM* | -13%
CC(NC(=O)c1ccc2cc[nH]c2c1)c1ccccc1Br (stereo not given) | i | -10%
Cn1c(=O)c2c(-c3ccc(Cl)cc3)n(CCc3ccccc3)cc2n(C)c1=O | ? | -18%
Cc1ccc(CSC2=Nc3ccccc3C3=NC(CCC(=O)NCc4cccs4)C(=O)N23)cc1 (stereo not given) | 89µM* | -1%
Cc1cccc(NC(=O)Cn2c(=O)oc3cc(S(=O)(=O)N4CCCCCC4)ccc32)c1 | i | -12%
COc1cccc(-c2cc(=O)[nH]c(Nc3nc(C)c4ccccc4n3)n2)c1 | 22µM* | -9%
Cc1nc(-c2ccncc2)[nH]c(=O)c1CC(=O)N(C)C1CCCCC1 | 28µM* | 3%
C#CCN1CCN(CCOc2ccccc2)CC1 | i | 9%
CCOc1ccc(-n2c(Cc3ccccc3)nnc2SCc2nc(-c3ccccc3OC)no2)cc1 | ? | -19%
O=C(c1cc2ccc3cccnc3c2[nH]1)N1CCN(c2ccc(Cl)cc2)CC1 | i | -5%
CCN(CC)C(=O)CSc1nc(-c2ccc(C)cc2)nc2c1Cc1c(CO)cnc(C)c1O2 | 45µM* | 5%
CCC(C(=O)Nc1cc(OC)ccc1OC)n1nc(-c2ccccc2)c2c(c1=O)CCCC2 (stereo not given) | 28µM* | -22%
CC(C)CCNC(=O)NC(=O)CCl | i | -2%
CCCOc1ccc(/C=C/C(=O)Nc2cc(C(C)(C)C)ccc2OC)cc1OC | ? | -17%
C(=C\c1ccccc1)/CNCC1CCNCC1 | i | 0%
COC(=O)c1ccc(F)c(NC(=O)CCc2c(C)nc(C)[nH]c2=O)c1 | i | -12%
CCN1c2ccccc2-n2cccc2C12CCN(C(=O)Nc1ccccc1Br)CC2 | i | -7%
Cc1cc2c(cc1C)-c1ccccc1C2=O | i | -13%
COc1cc(NC(=O)c2cn(C3CCCC3)c(=O)c3c2c2ccccc2n3C)cc(OC)c1OC | i | 1%
Cc1ccc(C(C)C)c(OCC(=O)N2CCC(c3nc4ccccc4o3)CC2)c1 | 40µM* | -4%[57.5 µM]
O=C1c2ccccc2-c2onc3c(N4CCN(C5CCCCC5)CC4)cc(NCCO)c1c23 | i | -4%
Clc1cccc(CSc2nc3ncccc3o2)c1 | i | 3%
CC(NCc1ccc(-c2ccc(F)cc2)o1)c1ccccc1 (stereo not given) | i | -5%
SMILES | AID inh | UDG counter
CC(C)C(=O)Nc1ccc(Cl)cc1F | i | -2%
CCOCCCNC(=O)Cn1cc2c(n1)-c1c(oc(C(=O)N3CCCC3)c1C)CC2 | 79µM* | ?
C=C(C)[C@@H]1CCC2(COC(C)=O)CC[C@]3(C)C(CCC4[C@@]5(C)CCC(=O)C(C)(C)C5CC[C@]43C)C12 (stereo not given in full) | i | -5%
O=C(O)c1ccc(Nc2nc(-c3ccc(Cl)cc3)cs2)cc1O | 79µM* | 26%
Cc1cc(C)n(-c2nc3ccccc3nc2N2CCN(C(=O)c3ccccc3)CC2)n1 | i | 12%
O=C(NCCCCCO)C1CCN(c2nc(Cl)nc3nc[nH]c23)CC1 | i | 89µM*
CC(=O)O[C@H]1C[C@@H]2CC[C@@H]3[C@H](CC[C@@]4(C)[C@H]3C[C@H]([N+]3(C)CCCCC3)[C@@H]4OC(C)=O)[C@@]2(C)C[C@@H]1[N+]1(C)CCCCC1 | 22µM* | -8%
CCCCSCCCNC(=O)C1CCN(Cc2nc(-c3ccc(CC)cc3)oc2C)CC1 | ? | 89µM*
O=C(C1CC1)N(Cc1ccc2c(c1)CN(S(=O)(=O)c1cc(F)cc(F)c1)CCO2)c1ccccc1 | i | -4%
COc1ccc(C(=O)NCC(=O)NNC(=O)CSc2ccc(C)cc2)cc1 | i | -4%
CN(CC(=O)NC(N)=O)C1CCCC1 | i | -3%
Clc1ccc(-c2noc3ncnc(NCCc4ccccc4)c23)cc1 | 25µM* | -10%
Cc1ccc(NC(=O)/C(C#N)=C/c2ccc(-c3ccc(Cl)c(C(=O)O)c3)o2)cc1C | 79µM* | ?
Cn1c(SCc2ccc(F)cc2)nc2ccc(C(=O)NCc3ccc(F)cc3)cc21 | 28µM* | 1%
Cc1nc2c(C(=O)NCc3ccccc3)cnn2c(C)c1Cc1ccc(F)cc1 | ? | -22%
CCC(NC(C)C)C(O)c1ccc(O)c(O)c1 (stereo not given) | 45µM* | -12%
O=C(NCCc1ccccc1)OCc1ccccc1 | i | 5%
O/N=C\c1ccc(OCc2ccccc2Cl)cc1 | i | -5%
Nc1nc(SCC(=O)NCc2ccccc2Cl)n[nH]1 | i | -1%
Oc1ccc(NCc2ccccc2OCc2ccccc2F)cc1 | 20µM* | -8%
O=C(CC1N=C2c3ccccc3N=C(SCc3ccccc3F)N2C1=O)NCCc1ccccc1 (stereo not given) | 35µM* | ?
Cc1c(C(=O)N(C)C)sc2c1c(=O)n(-c1ccc(F)cc1)c(=O)n2Cc1ccccc1C#N | i | 89µM*
CCc1ccc(-n2c(SCc3nc(-c4cc(OC)ccc4OC)no3)nnc2-c2ccccc2)cc1 | ? | -22%
CNC(=O)NC(NC(=O)c1ccccc1)(C(F)(F)F)C(F)(F)F | i | -1%
Cc1cc(N(CCO)Cc2ccccc2)n2nc(-c3ccc(C(C)(C)C)cc3)nc2n1 | i | -2%
SMILES | AID inh | UDG counter
CC(C)c1nnc2ccc(N3CCCC(C(=O)O)C3)nn12 (stereo not given) | i | -2%
Cc1ccc(-n2c(SCc3nc(-c4ccccc4C)no3)nnc2-c2ccncc2)cc1C | 32µM* | ?
CCCOc1ccc(-c2nn(-c3ccccc3)cc2C2NC(=O)NC(C)=C2C(=O)OC)cc1 (stereo not given) | ? | -22%
Cc1ccc(CNC(=O)c2ccc3nc(N4CCCCC4)sc3c2)cc1 | i | -9%
CCc1ccc(-n2c(Cc3ccccc3)nnc2SCc2nc(-c3cccs3)no2)cc1 | 40µM* | ?
CCOC(=O)c1nc(N(C)c2cccc(C)c2)c2ccccc2n1 | i | 1%
COCCN(CCOC)CCOc1cccc(C#N)c1 | i | -8%
COc1cccc(OC)c1C(=O)Oc1ccc2c(c1)O/C(=C\c1ccc(C(C)(C)C)cc1)C2=O | i | -12%
Cc1ccccc1-c1noc(CSc2nnc(Cc3ccccc3)n2-c2ccc(F)cc2)n1 | 20µM* | ?
CCOc1ccc(-c2noc(CSc3nnc(Cc4ccccc4)n3-c3ccc(F)cc3)n2)cc1 | ? | -23%
Cc1ccccc1-c1nc(CN2CCCC(C(=O)NCc3ccc(Cl)cc3)C2)c(C)o1 (stereo not given) | i | ?
CCn1c(CNC(=O)c2ccc3c(c2)OCO3)nnc1SCC(=O)c1ccc(OC)cc1 | i | -3%
